# Assay outcomes (PubChem)
# Sampled rows, rich in hits. Any-hit rate of the full collection: about 1.3%.
# eLon inh: inhibitors of E. coli Lon protease, primary screen, biochemical, fluorescence polarization; P0A9M0; purified E. coli Lon protease; inhibition, % at 7.94 µM; hit rate 0.42% among 360,000; in the data active = inhibition above about 13%, passing the limit was not always enough;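 also: 0% = enzyme with probe and DMSO and 100% = no enzyme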
# GLD-1 TGE inh: GLD-1/TGE RNA complex disruptors, primary screen, biochemical, fluorescence polarization | Female germline-specific tumor suppressor gld-1 (Caenorhabditis elegans), Q17339 | purified GLD-1 + fluorescein TGE RNA | inhibition, % at 5.96 µM | hit rate 0.44% among 320,000;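 active = percent inhibition above a per-plate cutoff, the plate mean of test compounds plus 3 SD, cut at about 30% in these data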;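 also: 0% = DMSO wells with GLD-1 and probe and 100% = wells lacking GLD-1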
# MEX-5 binding: MEX-5 zinc finger RNA-binding disruptors – biochemical, C. elegans, fluorescence polarization, MLPCN library, primary screen; hit rate 0.38% among 300,000; MEX-5/FITC-TCR2 RNA binding; stronger effect = lower value; Zinc finger protein mex-5 (Caenorhabditis elegans), Q9XUB2; activity score (negative = inhibition of binding), % at 10 µM; AID 1832, 2009;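 active = inhibition past about -25% in most replicates, and total fluorescence under double the plate's negative control median, limit read from the data; inconclusive = replicates evenly split on the limit, or fluorescence at least double controls; inactive = too little inhibition in most replicates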;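 also: 0% = DMSO and -100% = 5 µM competing unlabeled TCR2 RNA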
# Target sequence (Q9XUB2 whole entry, looked up): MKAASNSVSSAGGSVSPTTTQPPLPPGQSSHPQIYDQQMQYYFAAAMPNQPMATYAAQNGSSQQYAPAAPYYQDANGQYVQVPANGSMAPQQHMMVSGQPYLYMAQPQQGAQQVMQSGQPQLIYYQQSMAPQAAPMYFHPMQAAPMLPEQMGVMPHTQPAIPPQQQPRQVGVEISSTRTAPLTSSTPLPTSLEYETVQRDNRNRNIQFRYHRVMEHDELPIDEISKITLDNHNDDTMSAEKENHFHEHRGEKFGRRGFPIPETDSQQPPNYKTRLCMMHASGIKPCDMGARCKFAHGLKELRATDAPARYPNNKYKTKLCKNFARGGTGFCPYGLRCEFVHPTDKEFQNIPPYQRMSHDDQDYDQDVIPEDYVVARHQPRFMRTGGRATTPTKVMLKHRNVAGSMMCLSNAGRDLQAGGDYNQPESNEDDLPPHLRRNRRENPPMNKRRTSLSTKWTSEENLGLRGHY
# BCLXL inh: inhibitors of human Bcl-xL, primary screen, biochemical, fluorescence polarization, HTS. AID 2129, 2009. inhibition, % at 10.9 µM. GST-Bcl-xL / FITC-Bim BH3 peptide fluorescence polarization. hit rate 0.7% among 320,000;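 active = inhibition above the mean of all tested compounds plus 3 SD, cutoff set per campaign, cut at about 30% in these data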;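 also: 0% = DMSO wells and 100% = unlabeled Bim-BH3 peptide competitor; inhibitors lower millipolarization by displacing the labeled peptide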
# EBV gp42 inh: Epstein-Barr virus gp42 inhibitors, primary screen, biochemical, uHTS, fluorescence polarization. inhibition, % (tested at 21.74 µM). Fluorescence polarization binding assay, mP read-out. hit rate 0.42% among 220,000. Glycoprotein 42 (Epstein-Barr virus (strain AG876)), Q1HVG2; in the data active = inhibition above about 50%
# E coli Lon conf: E. coli Lon protease inhibitor retest, confirmation, biochemical, fluorescence polarization; AID 602230, 2012; shares compounds with eLon inh; inhibition, % at 7.94 µM; hit rate 31% among 1,400; purified E. coli Lon; in the data active = inhibition above about 16%;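 also: 0% = enzyme with probe and DMSO and 100% = no enzyme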
# * marks the source's active call; other numbers are inactive results; ? = inconclusive; nt = no result given; + = active, no number.
SMILES,eLon inh,GLD-1 TGE inh,MEX-5 binding,BCLXL inh,EBV gp42 inh,E coli Lon conf
O=S(=O)([N-]c1nc2ccccc2nc1-n1cc[n+](Cc2ccccc2)c1)c1ccccc1,-5,12,-3,17,-1,nt
COc1ccc2noc3c2c1C(=O)c1ccccc1-3,+,91*,?,116*,nt,116*
Cc1ccc(C(=O)Nc2cccc(NC(=O)CN3CCCCC3)c2)cc1,-7,4,-1,2,nt,nt
N#C/C(=C\c1c(N2CCC(C(N)=O)CC2)nc2ccccn2c1=O)S(=O)(=O)c1ccc(Cl)cc1,-3,-4,-2,2,-1,nt
Nc1nc(C2C(=O)CCCC2=O)cs1,30*,10,-5,10,-16,16
O=C(Nc1nccs1)c1cncc(Br)c1,-8,-1,0,-6,-13,nt
CCc1[nH]c(=O)[nH]c1C(C)S(=O)(=O)c1ccc(C)cc1 (stereo unspecified),-7,4,0,9,6,nt
CCOC(=O)c1ccc(CNC(=O)CSc2nc(NC(=O)c3ccccc3)c3c(C)c(C)oc3n2)cc1,17*,7,0,-3,-6,-4
O=c1c2ccccc2nc2n1CCC2O (stereo unspecified),-11,2,3,3,-11,nt
CCN1CC=C2C(C#N)=C(N)C(C#N)(C#N)[C@H](c3cccc(OC)c3OC)[C@H]2C1,36*,114*,nt,136*,nt,14
CCN(CC)C(=O)[C@H]1CC(CC(=O)NCCCN(C)C)C(=O)N2CCc3c([nH]c4ccc(OC)cc34)[C@]12C (stereo partly specified),+,nt,nt,nt,nt,-6
O=C(Nc1ccc(Oc2ccccc2)cc1)c1ccc2nc([C@@H]3O[C@H](CO)[C@H](O)[C@H](O)[C@H]3O)[nH]c2c1,-4,nt,nt,nt,nt,nt
CCCCC(=O)NC(=S)NNS(=O)(=O)c1ccccc1,20*,0,1,12,-12,-97
Cc1ccc(N(CC(=O)NCc2ccco2)C(=O)CCC(=O)Nc2ccccn2)c(C)c1,-2,0,2,5,nt,nt
Cc1ccc(C)c(N2C(=N)S/C(=C\c3ccc(-c4ccccc4C(=O)O)o3)C2=O)c1,-28,-30,-18,7,-28,nt
O=C(COC(=O)c1nc(Cl)ccc1Cl)Nc1ncc(Cl)cc1Cl,77*,8,-8,12,nt,-7
CCc1cccc(C)c1NC(=O)Cn1c(NCCO)nc2ccccc21,1,4,0,0,-18,nt
Cc1ccc2c(c1)c(C)c(C)n2CC(O)Cn1nc(C)c(Br)c1C (stereo unspecified),15*,2,2,5,-1,23*
F[B-](F)(F)c1cc2cc(Br)ccc2s1,27*,nt,nt,nt,nt,40*
O=C(O)CSc1cn(Cc2ccccc2)c2ccccc12,5,1,1,0,nt,nt
CCC1C(=O)NCCN1C(=O)c1ccc(OC)c(OC2CCN(C(C)=O)CC2)c1 (stereo unspecified),-1,8,5,1,nt,nt
O=c1[nH]c2c(s1)C=Nc1ccccc1N2,114*,144*,-72*,178*,119*,149*
CCOC(=O)c1c2c3c(c(Cl)ccc3[nH]c1=O)C(=O)c1ccccc1-2,17*,nt,-1,nt,15,38*
Clc1ccc(-c2nc3ccc(Cl)cn3c2Cc2ccsc2)cc1,25*,nt,nt,nt,nt,3
Cc1[nH]c(=O)[nH]c(=O)c1S(=O)(=O)N1CCN(c2ccccc2F)CC1,44*,5,-1,4,61*,4
SMILES,eLon inh,GLD-1 TGE inh,MEX-5 binding,BCLXL inh,EBV gp42 inh,E coli Lon conf
Cc1ccc(NC(=O)c2cc(S(=O)(=O)N(C)C)ccc2N2CCCC2)cc1F,-4,3,-1,2,nt,nt
CCCCNC(=O)c1[nH]c(=O)cnc1-c1ccccc1,-4,nt,nt,nt,nt,nt
CN1Cc2c(N3CCOCC3)nc(SCc3ccccc3)c(C#N)c2CC1(C)C,45*,21,0,16,2,-5
O=Cc1cc(N=Nc2ccc(S(=O)(=O)O)cc2)ccc1O,15,5,-13,-3,nt,nt
S=C(NCc1ccc(Cl)cc1)NN1CCOCC1,2,1,0,9,11,nt
COc1cccc(N/C=C/C(=O)c2ccc(C)cc2)c1,-13,4,1,-1,nt,nt
CCC(=O)N(Cc1ccc(C)cc1)Cc1cc2cc3c(cc2[nH]c1=O)OCO3,21*,-4,-1,2,-12,4
CCOc1ccc(NC(=O)CC2C(=O)Nc3ccccc3N2C(=O)c2ccccc2)cc1 (stereo unspecified),15*,2,2,-1,-8,0
Cc1ccc2cc(/C=C(\C#N)C(N)=O)c(N3CCCCC3)nc2c1,-10,-1,?,4,-12,nt
CCN(CC)c1ccc2cc(-c3nnc(-c4ccccc4)o3)c(=O)oc2c1,-434,-140,?,-6,21,nt
COc1ccc(NS(=O)(=O)c2ccc(F)c(Cl)c2)cn1,58*,99*,-13,103*,nt,-11
Cc1ccc(C(=O)NCCc2ccc(F)cc2)s1,14*,1,1,9,2,-7
COc1cccc(-n2c(Cc3cc(=O)[nH]c(=O)[nH]3)nnc2SCC(=O)N2CCCCC2)c1,16*,11,-5,9,-6,23*
C=CCn1c(=NC(=O)C2COc3ccccc3O2)sc2cc(S(N)(=O)=O)ccc21 (stereo unspecified),23*,5,-2,4,-8,-9
N#Cc1ccc(-c2nc3ccc(Cl)cn3c2Cc2ccsc2)cc1,13,nt,nt,nt,nt,nt
CN(C)CCNc1oc(COc2cccc(Cl)c2)nc1C#N,20*,10,2,19,-11,-16
O=C1c2cccc3c([N+](=O)[O-])ccc(c23)C(=O)N1CCc1ccccn1,4,7,-1,7,14,nt
CCCN(CCC)CCCNC(=S)Nc1ccc2nc(N3CCCC3)cc(C)c2c1,0,-8,2,7,-1,nt
Cc1ccc(C2OC34CCCCCC3C(C#N)(C(=N)O4)C2(C#N)C#N)cc1 (stereo unspecified),16,16,-7,23,11,nt
CSc1ncccc1C(=O)OCC(=O)N(CC(C)C)C1CCS(=O)(=O)C1 (stereo unspecified),-1,6,0,-5,-33,nt
CC(C)NC(=S)N/N=C/c1c[nH]c2ccccc12,3,6,1,6,0,nt
Cc1ccc(-c2[nH]c3cc(C(=O)NCCCn4ccnc4)ccc3c(=O)c2O)cc1,125*,1,-5,-2,-4,92*
NC(=O)C1CCCN(C(=O)c2cccc(S(=O)(=O)N3CCCCCC3)c2)C1 (stereo unspecified),-5,4,nt,6,nt,nt
O=C(c1ccc(Br)o1)N1CCN(C23CC4CC(CC(C4)C2)C3)CC1,29*,-2,0,6,nt,-2
CC(=O)Nc1ccc(N2C(=O)c3cccc4c(O)ccc(c34)C2=O)cc1,+,+,-20,+,nt,+
Cc1cc(C(=O)COC(=O)c2cccc(O)c2)c(C)n1C1CC1,28*,6,nt,-1,nt,-34
